# According to PMC11062922 (Nature Chemical Biology, 2023):
# Read-outs that look alike come from different tables or passages of the source.
# Tests used:
# Design in all cases: species or system human, MV4-11 + K-562 + COLO205 + SK-N-BE2 + OVCAR-8
# IKBKE = conditions: read-out: apparent Kd, compound concentrations: 100 nM and 1000 nM (sheet 'Samples'), n = 1
# STK4 = conditions: read-out: apparent Kd, n = 1
# BRAF = conditions: read-out: apparent Kd, n = 1
# MAP3K11 = conditions: read-out: apparent Kd, n = 1
# PRKAA1 = conditions: read-out: apparent Kd; compound concentrations:100 nM and 1000 nM (sheet 'Samples'); n = 1
# PRKAA2 = conditions: read-out: apparent Kd, n = 1
# ULK1 = conditions: read-out: apparent Kd; compound concentrations:100 nM and 1000 nM (sheet 'Samples'); n = 1
# BMP2K = conditions: read-out: apparent Kd; compound concentrations:100 nM and 1000 nM (sheet 'Samples'); n = 1
# SLK = conditions: read-out: apparent Kd, n = 1
# PIK3C2A = conditions: read-out: apparent Kd; compound concentrations:100 nM and 1000 nM (sheet 'Samples'); n = 1
# PIK3C3 = conditions: read-out: apparent Kd; compound concentrations:100 nM and 1000 nM (sheet 'Samples'); n = 1
# PIP4K2C = conditions: read-out: apparent Kd; compound concentrations:100 nM and 1000 nM (sheet 'Samples'); n = 1
# MAP4K2 = conditions: read-out: apparent Kd, n = 1
# TNIK = conditions: read-out: apparent Kd; compound concentrations: 100 nM and 1000 nM (sheet 'Samples'), CATDS: 4.94410528213204E-2; n = 1
# COX5A = conditions: read-out: apparent Kd, n = 1
# NNT = conditions: read-out: apparent Kd, n = 1
# PRKAG2 = conditions: read-out: apparent Kd, n = 1
# STK26 = conditions: read-out: apparent Kd, n = 1
# MARK4 = conditions: read-out: apparent Kd; compound concentrations:100 nM and 1000 nM (sheet 'Samples'); n = 1
# [1] = compound concentrations:100 nM and 1000 nM (sheet 'Samples')
structure (smiles),measurement,setting,value
Cn1cc(-c2ccc3c(c2)CCN3C(=O)Cc2cc(F)cc(C(F)(F)F)c2)c2c(N)ncnc21 [GSK2635225A],potency estimated from few doses,IKBKE; CATDS: 0.14106315772238301,1.22 µM
Cn1cc(-c2cnc(N)c3c(-c4ccc5c(c4)CCN5C(=O)Cc4ccccc4)csc23)cn1 [GSK2593074A],potency estimated from few doses,STK4; [1],1.13 µM
CC(C)c1nc(-c2cccc(NS(=O)(=O)c3c(F)cccc3F)c2)c(-c2ccnc(Nc3ccc(N4CCOCC4)nc3)n2)s1.Cl [GSK1723980B],potency estimated from few doses,"BRAF; compound concentrations: 100 nM and 1000 nM (sheet 'Samples'), CATDS: 2.6842704761094599E-2",0.243 µM
same,potency estimated from few doses,"MAP3K11; compound concentrations: 100 nM and 1000 nM (sheet 'Samples'), CATDS: 1.8312802074437001E-2",0.662 µM
Cl.Cn1c(=O)c(Cc2ccc(F)cc2F)cc2cnc(NC3CCOCC3)nc21 [RO3308757-001],potency estimated from few doses,PRKAA1,0.706 µM
same,potency estimated from few doses,PRKAA2; [1],1.19 µM
same,potency estimated from few doses,ULK1,1.55 µM
Fc1ccc(-c2c(-c3ccncc3)[nH]c3nccnc23)cc1 [RO1155697-000],potency estimated from few doses,ULK1,1.52 µM
CC(C)c1nc(-c2ccc(F)c(NS(=O)(=O)c3c(F)cccc3F)c2)c(-c2ccnc(Nc3ccc(N4CCOCC4)nc3)n2)s1 [GSK1804250A],potency estimated from few doses,BRAF; [1],0.939 µM
COc1cc2ncn(-c3cc(OCc4cccs4)c(C(N)=O)s3)c2cc1OC [GSK312948A],potency estimated from few doses,BMP2K,1.43 µM
same,potency estimated from few doses,SLK; [1],0.262 µM
Nc1nc(N)c2nc(-c3ccccc3)[nH]c2n1 [SKF-12778],potency estimated from few doses,PIK3C2A,2.13 µM
N#Cc1cccc(Nc2nccc(-c3cnn4ncccc34)n2)c1 [GW778894X],potency estimated from few doses,PIK3C3,0.994 µM
same,potency estimated from few doses,PIP4K2C,0.113 µM
Nc1ncc(-c2cn[nH]c2)c2scc(-c3ccc4c(c3)CCN4C(=O)Cc3ccccc3)c12 [GSK2593067A],potency estimated from few doses,"MAP4K2; compound concentrations: 100 nM and 1000 nM (sheet 'Samples'), CATDS: 0.15564611372576101",0.2 µM
same,potency estimated from few doses,"STK4; compound concentrations: 100 nM and 1000 nM (sheet 'Samples'), CATDS: 7.8104026917421798E-2",0.768 µM
Fc1cc(Cl)ccc1Nc1ccnc2cc(-c3ccc(CN4CCOCC4)o3)ccc12 [GW560109X],potency estimated from few doses,TNIK,2.05 µM
O=S(=O)(c1ccc(-c2ccnc3[nH]ccc23)cc1)N1CCCC1 [GSK846226A],potency estimated from few doses,COX5A; [1],0.848 µM
same,potency estimated from few doses,NNT; [1],2.15 µM
CNC(=O)c1ccccc1Nc1nc(Nc2cccc(CS(C)(=O)=O)c2)ncc1C.O=CO [GSK1520489A],potency estimated from few doses,IKBKE; CATDS: 1.0336564492146301E-2,1.11 µM
same,potency estimated from few doses,"SLK; compound concentrations: 100 nM and 1000 nM (sheet 'Samples'), CATDS: 2.2249249802163501E-2",0.107 µM
Clc1ccc(-c2nn3ncccc3c2-c2ccnc(Nc3ccccc3)n2)cc1 [GW829055X],potency estimated from few doses,"NNT; compound concentrations: 100 nM and 1000 nM (sheet 'Samples'), CATDS: 0.15486403103885801",0.13 µM
same,potency estimated from few doses,"PRKAG2; compound concentrations: 100 nM and 1000 nM (sheet 'Samples'), CATDS: 5.2406473036639797E-2",0.681 µM
COc1cc2ncn(-c3cc(OCc4sccc4Cl)c(C(N)=O)s3)c2cc1OC [GSK448459A],potency estimated from few doses,MAP4K2; [1],0.827 µM
same,potency estimated from few doses,SLK; [1],0.434 µM
Cc1ccc(-n2nc(C(C)(C)C)cc2NC(=O)Nc2ccc(OCCN3CCOCC3)cc2)cc1 [BIRB0876BS],potency estimated from few doses,COX5A; [1],0.963 µM
Cc1ccc(NC(=O)c2ccc(Cl)cc2)cc1-c1ccc(C(=O)Nc2ccncc2)cc1 [GSK1398467A],potency estimated from few doses,"NNT; compound concentrations: 100 nM and 1000 nM (sheet 'Samples'), CATDS: 0.228122835279086",0.956 µM
NC(=O)c1cccnc1COc1cc(-c2ccc(N3CCOCC3)nc2)cc2ncccc12 [BI01125081],potency estimated from few doses,MAP3K11; [1],1.89 µM
same,potency estimated from few doses,PIK3C3,1.26 µM
Fc1cccc(COc2ccc(Nc3ncncc3C#Cc3ccccc3)cc2Cl)c1 [GW651576X],potency estimated from few doses,"NNT; compound concentrations: 100 nM and 1000 nM (sheet 'Samples'), CATDS: 5.0215020986353498E-2",1.77 µM
same,potency estimated from few doses,"PRKAG2; compound concentrations: 100 nM and 1000 nM (sheet 'Samples'), CATDS: 5.1701945188740897E-2",1.67 µM
same,potency estimated from few doses,"STK26; compound concentrations: 100 nM and 1000 nM (sheet 'Samples'), CATDS: 5.7539827795964102E-2",1.35 µM
COc1cc(F)c(F)c(F)c1C(=O)c1cnc(NC2CCN(S(C)(=O)=O)CC2)nc1N [RO4600703-000],potency estimated from few doses,SLK; [1],0.471 µM
Nc1c(C(=O)c2ccccc2)cnn1-c1ccc(F)cc1 [RO1151246-000],potency estimated from few doses,MAP3K11; [1],1.92 µM
same,potency estimated from few doses,MARK4,1.29 µM
same,potency estimated from few doses,PIK3C2A,1.66 µM
same,potency estimated from few doses,PRKAA2; [1],1.78 µM
same,potency estimated from few doses,STK26; [1],1.89 µM
COc1cc2ncn(-c3cc(O[C@H](C)c4ccccc4Cl)c(C(N)=O)s3)c2cc1OC [GSK237701A],potency estimated from few doses,PRKAG2; [1],1.52 µM
same,potency estimated from few doses,SLK; [1],0.782 µM
COc1ccc(C2=C(c3cn(C)c4ccccc34)C(=O)NC2=O)cc1OC [RO3206363-000],potency estimated from few doses,"STK26; compound concentrations: 100 nM and 1000 nM (sheet 'Samples'), CATDS: 3.3943818014748203E-2",1.45 µM
same,potency estimated from few doses,"STK4; compound concentrations: 100 nM and 1000 nM (sheet 'Samples'), CATDS: 7.8788816860825395E-2",0.166 µM
Cc1[nH]nc2c1N=C(c1ccccc1Cl)c1cc([N+](=O)[O-])ccc1N2 [RO0274406-000],potency estimated from few doses,"COX5A; compound concentrations: 100 nM and 1000 nM (sheet 'Samples'), CATDS: 8.1877347137814999E-2",0.832 µM
Cn1cc(C2=C(c3cn(CCCCCO)c4ccccc34)C(=O)NC2=O)c2ccccc21 [RO0318053-000],potency estimated from few doses,"PRKAA2; compound concentrations: 100 nM and 1000 nM (sheet 'Samples'), CATDS: 8.4372577909481605E-2",1.45 µM
COc1ccc(COc2ccc(Cc3cnc(N)nc3N)cc2OC)cc1 [GW632580X],potency estimated from few doses,NNT; [1],1.91 µM
